In publication PMC5540273 (PLoS ONE, 2017):

Assays:
Conditions in all cases: concentration: 1 μM, replicates: in singlicate; n = 1
BIKE = test system: T1, BIKE
T1 construct: gene BMP2K

BLK = test system: BLK
BMPR1A = test system: BMPR1A
BMPR1B = test system: BMPR1B
BMPR2 = test system: BMPR2
BMX = test system: BMX
BRAF = test system: BRAF
BRK = test system: T2, BRK
T2 construct: gene PTK6

BRSK1 = test system: BRSK1
BRSK2 = test system: BRSK2
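Further: KINOMEscan kinase panel screen.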

Row | Compound | %Inh (BIKE) | %Inh (BLK) | %Inh (BMPR1A) | %Inh (BMPR1B) | %Inh (BMPR2) | %Inh (BMX) | %Inh (BRAF) | %Inh (BRK) | %Inh (BRSK1) | %Inh (BRSK2)
1 | Cc1ccc(NC(=O)Nc2ccc(Cl)cc2)cc1-c1ccc(C(=O)Nc2ccncc2)cc1 [GSK1398472] | 18% | 21% | 0% | 0% | 0% | 15% | 43% | 30% | 0% | 0%
2 | Cc1ccc(-c2nc(Nc3ccncc3)c3ccccc3n2)s1 [GSK189015] | 37% | 29% | 0% | 0% | 0% | 23% | 6% | 4% | 20% | 0%
3 | O=C1NC(=O)C(c2ccc(Cl)cc2)=C1Nc1cccc(Cl)c1 [SB-317651] | 0% | 12% | 0% | 0% | 0% | 3% | 0% | 0% | 0% | 1%
4 | COC(=O)C(NC(=O)NC1CCN(c2ccnc(Nc3ccc(F)cc3)n2)C1)c1ccccc1 (stereo not shown) [GSK1379712] | 8% | 0% | 0% | 0% | 17% | 3% | 9% | 2% | 12% | 0%
5 | Cc1c(Cn2c(C)c(C)n3c(=O)cc(N4CCOCC4)nc23)cccc1C(F)(F)F [GSK2328680] | 2% | 29% | 6% | 0% | 5% | 14% | 0% | 6% | 0% | 0%
6 | COc1ccc(Nc2nccc(N3CCC(NC(=O)C(C)c4ccc(Cl)cc4)C3)n2)cc1 (stereo not shown) [GSK1379735] | 25% | 33% | 19% | 0% | 4% | 27% | 0% | 0% | 7% | 0%
7 | Cc1ccc(NC(=O)Nc2ccccc2F)cc1-c1ccc(C(=O)Nc2ccncc2)cc1 [GSK1398477] | 28% | 51% | 7% | 0% | 0% | 29% | 20% | 34% | 15% | 13%
8 | CC(=O)c1c(C)c2cnc(Nc3ccc(N4CCNCC4)cn3)nc2n(C2CCCC2)c1=O | 0% | 0% | 15% | 0% | 0% | 0% | 0% | 0% | 0% | 0%
9 | CNCc1ccc2nc(NC(=O)c3ccc(C(C)(C)C)cc3)cn2c1 | 15% | 0% | 17% | 14% | 19% | 0% | 18% | 2% | 9% | 0%
10 | Nc1ncnc2occ(-c3ccc4c(c3)CCN4C(=O)Cc3cc(F)ccc3F)c12 [GSK2645446] | 17% | 14% | 0% | 0% | 8% | 12% | 4% | 8% | 12% | 0%
11 | Nc1cccc(-c2ccc3c(N)n[nH]c3c2)n1 [GSK2192730] | 74% | 0% | 2% | 16% | 0% | 1% | 0% | 0% | 55% | 37%
12 | c1ccc(-c2ccnc3[nH]ccc23)cc1 [SB-693578] | 0% | 4% | 1% | 0% | 47% | 0% | 4% | 14% | 0% | 100%
13 | COc1cc2ncnc(Nc3cccc(Br)c3)c2cc1OC.Cl [GI230329] | 19% | 79% | 0% | 0% | 0% | 10% | 0% | 10% | 20% | 14%
14 | CNc1cc(-c2ccc3c(N)n[nH]c3c2)nc(N)n1 [GSK2224810] | 74% | 0% | 16% | 78% | 5% | 15% | 0% | 6% | 2% | 0%
15 | COC(=O)c1cccc(NC(=O)NC2CCN(c3ccnc(Nc4ccc(OC)cc4)n3)C2)c1 (stereo not shown) [GSK1379746] | 6% | 0% | 9% | 0% | 26% | 3% | 7% | 28% | 0% | 0%
16 | COC(=O)c1cccc(NC(=O)NC2CCN(c3ccnc(Nc4ccc(F)cc4)n3)C2)c1 (stereo not shown) [GSK1379725] | 20% | 26% | 0% | 0% | 0% | 0% | 0% | 8% | 0% | 0%
17 | CCn1c(-c2ccccc2)nc2cnccc21 [SB-733416] | 28% | 0% | 0% | 0% | 10% | 0% | 49% | 27% | 0% | 1%

Row | Compound | %Inh (BIKE) | %Inh (BLK) | %Inh (BMPR1A) | %Inh (BMPR1B) | %Inh (BMPR2) | %Inh (BMX) | %Inh (BRAF) | %Inh (BRK) | %Inh (BRSK1) | %Inh (BRSK2)
18 | COc1ccc(Nc2nccc(-c3ccc(NC(=O)c4cc5cc(F)ccc5[nH]4)cc3)n2)cc1 [GSK1229496] | 33% | 0% | 0% | 0% | 21% | 16% | 0% | 16% | 0% | 0%
19 | NS(=O)(=O)c1cccc(N/C=C2\C(=O)Nc3ccc(S(=O)(=O)Cc4c(Cl)cccc4Cl)cc32)c1 [GSK398099] | 0% | 0% | 0% | 0% | 8% | 0% | 0% | 2% | 0% | 0%
20 | COc1ccc(Nc2nccc(N3CCC(NC(=O)c4cc5ccccc5s4)C3)n2)cc1 (stereo not shown) [GSK1379738] | 13% | 0% | 0% | 0% | 11% | 0% | 0% | 0% | 0% | 0%
21 | CC(=O)c1cccc(NC(=O)NC2CCN(c3ccnc(Nc4ccc(F)cc4)n3)C2)c1 (stereo not shown) [GSK1379710] | 25% | 0% | 0% | 0% | 10% | 16% | 0% | 4% | 6% | 0%
22 | Fc1ccc(-c2nc[nH]c2-c2ccncc2)cc1 [SB-217360] | 0% | 25% | 0% | 0% | 22% | 0% | 50% | 0% | 0% | 0%
23 | CS(=O)(=O)Cc1ccc(Nc2nccc(-c3c(-c4cccc(NC(=O)C5CCCCC5)c4)nn4ncccc34)n2)cc1 [GSK350559] | 1% | 0% | 0% | 19% | 24% | 37% | 20% | 2% | 0% | 0%
24 | CN1c2ccc(-c3ccc(C(N)=O)cc3)cc2-c2[nH]ncc2S1(=O)=O | 9% | 6% | 0% | 0% | 0% | 0% | 0% | 0% | 0% | 6%
25 | CSc1ccc(-c2nc3n(c2-c2ccncc2)CCC3)cc1 [SKF-105561] | 16% | 4% | 0% | 6% | 1% | 0% | 7% | 1% | 0% | 0%
26 | O=c1cc(N2CCOCC2)nc2n(Cc3ccccc3F)ccn12 [GSK2297428] | 0% | 21% | 0% | 0% | 0% | 13% | 0% | 36% | 0% | 100%
27 | COc1cccc(C2=C(Nc3cc(Cl)c(O)c(Cl)c3)C(=O)NC2=O)c1 [SB-390767] | 21% | 0% | 0% | 0% | 1% | 13% | 0% | 18% | 7% | 0%
28 | CNc1nc(-c2ccc3c(N)n[nH]c3c2)cc(N2C[C@@H](C(=O)Nc3ccccc3)CC[C@H]2C)n1 [GSK2298859] | 36% | 0% | 0% | 0% | 0% | 15% | 0% | 9% | 0% | 21%
29 | CCn1c(-c2c(N)noc2C)nc2cnccc21 [SB-737856] | 22% | 0% | 0% | 0% | 3% | 0% | 0% | 0% | 6% | 0%
30 | Cc1nccc(-c2c(-c3ccc(F)cc3)ncn2CCCN2CCOCC2)n1.Cl [SB-282975] | 15% | 12% | 26% | 8% | 41% | 31% | 10% | 13% | 0% | 17%
31 | O=C(Nc1n[nH]c2nc(-c3cccs3)c(Br)cc12)C1CCCC1 [SB-743341] | 12% | 0% | 28% | 19% | 46% | 14% | 7% | 12% | 63% | 66%
32 | Cn1cnc2c(N)ncnc21 [SKF-97623] | 0% | 0% | 0% | 0% | 0% | 0% | 0% | 0% | 24% | 0%
33 | COc1ccc(CSc2nnc(-c3ccc4nccn4c3)o2)cc1C(F)(F)F | 18% | 1% | 0% | 21% | 3% | 0% | 9% | 0% | 14% | 3%
34 | Cl.Cl.Cl.N#Cc1ccc(CCNc2nccc(-c3cccc(CN4CCNCC4)c3)n2)cc1 [GSK2137462] | 25% | 0% | 0% | 0% | 0% | 12% | 0% | 8% | 0% | 2%
